Screening data (PubChem BioAssay)
In the library only some 2.4% were active in any assay of this set; here they are far more common.
Cruzain inh Det – blocks cruzain activity in presence of Triton detergent. purified cruzain, Z-FR-AMC fluorescence, 0.01% Triton. Potency, µM, hits mostly inhibitors. actives 0.43% (n = 200,000); note: nearly all actives have a fitted effect of over 40% in size
Target sequence (P25779 123-467 limits assumed): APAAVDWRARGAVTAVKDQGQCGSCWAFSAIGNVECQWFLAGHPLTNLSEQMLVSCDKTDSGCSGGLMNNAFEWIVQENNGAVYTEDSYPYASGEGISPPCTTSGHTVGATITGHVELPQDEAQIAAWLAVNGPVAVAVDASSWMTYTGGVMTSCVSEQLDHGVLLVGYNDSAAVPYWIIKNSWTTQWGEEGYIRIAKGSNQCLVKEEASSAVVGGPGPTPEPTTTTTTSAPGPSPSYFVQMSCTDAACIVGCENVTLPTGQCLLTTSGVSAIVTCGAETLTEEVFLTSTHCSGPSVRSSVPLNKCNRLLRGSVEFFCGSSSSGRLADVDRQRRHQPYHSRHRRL
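Compounds were screened in titration against cruzain (1.5 nM) with 0.01% Triton X-100 to counter colloidal aggregation. Activity was the AMC fluorescence increase over 60 s after adding 2 uM Z-FR-AMC at pH 5.5.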
Cruzain inh noDet – cruzain (T. cruzi) inhibition without detergent | P25779 | purified cruzain, Z-FR-AMC fluorescence, no detergent | Potency, µM, actives largely listed as inhibitors | actives 2.3% (n = 200,000) | AID 1476; note: nearly all actives have a fitted effect of over 40% in size
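Detergent-free condition (0.00005% Triton X-100) in acetate buffer pH 5.5 with DTT. 1.5 nM enzyme and compound were pre-mixed 15 min, then 2 uM Z-FR-AMC substrate added; reaction progress from fluorescence change between first and third reads (60 s).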
Large screens that a line does not name were inactive; ! = a repeat was not active. Calls come from the whole dose curve; as a rule, active = well fitted curve in the direction sought with a large enough effect; inconclusive = small, poorly fitted or top-dose-only effect, or another doubt; inactive = no such curve, though single readings can be large; an effect the other way counts as inactive or inconclusive.

COC(=O)c1cc2oc(C)cc2n1CC(=O)Nc1ccc(OC)c(OC)c1	none
COc1ccccc1-c1nn2c(-c3ccccc3Cl)nnc2s1	none
COc1ccc2c(c1)c(CC(=O)Nc1cc(C)ccc1C)c(C)n2C(=O)c1ccc(Cl)cc1	Cruzain inh noDet 12.6µM
CCCCOc1ccc(S(=O)(=O)NC(=O)NCc2ccc(OCCC)cc2)cc1	Cruzain inh noDet 25.1µM
O=C(NCc1ccco1)c1cccc(NC(=O)c2ccccc2)c1	none
NC(=O)c1ccc(NC(=O)COC(=O)c2cccc(Oc3ccccc3)c2)cc1	Cruzain inh noDet 16µM
O=C(CCN1C(=O)/C(=C\c2ccccc2Cl)SC1=S)N1CCN(c2ccccc2)CC1	Cruzain inh noDet 16µM
O=C(Nc1c(C(=O)c2ccccc2)oc2ccccc12)c1ccc(F)cc1	none
Cc1ccccc1NC(=O)COC(=O)/C=C/c1cccc(C(F)(F)F)c1	Cruzain inh noDet 25µM
O=c1cc(NCc2ccccc2)nc2n1CCCS2	Cruzain inh noDet 25.1µM
CCOC(=O)c1cc(S(=O)(=O)N2CCN(c3cc(C)ccc3C)CC2)[nH]n1	none
COc1ccc(NC(=O)COC(=O)CNC(=O)c2cc(OC)c(OC)c(OC)c2)cc1	none
O=c1c2c3c(sc2nnn1Cc1ccc(F)cc1)CCCC3	none
Cc1ccc(-c2csc(/C(C#N)=C/Nc3ccccc3SC(F)(F)F)n2)cc1	Cruzain inh noDet 10µM
Cn1c(SCC(=O)c2cc3ccccc3o2)nnc1-c1ccccc1	none
Cc1noc2nc(C(=O)O)nc(N3CCCCC3)c12	none
Cc1ccc2c(c1)N(C(=O)c1ccco1)C(C)(C)c1ssc(=S)c1-2	Cruzain inh noDet 32µM
Cc1ccc(N(CC(=O)N/N=C/c2cc(C)n(-c3ccccc3)c2C)S(C)(=O)=O)c(C)c1	none
Oc1cccc2ccc(SSc3ccc4cccc(O)c4n3)nc12	none
Cc1csc2nc(COc3ccc(NC(=O)c4ccccc4F)cc3)cc(=O)n12	Cruzain inh noDet inconclusive
O=[N+]([O-])c1cccc(/C=N/Nc2nc(N3CCOCC3)nc(N3CCOCC3)n2)c1	none
COCC(=O)N1CCC2(CCCN(c3ccccn3)C2)CC1	none
Cc1cc(C(=O)COC(=O)Cc2n[nH]c(=O)c3ccccc23)c(C)n1-c1ccc2c(c1)OCO2	Cruzain inh noDet 25µM
COc1cc(-c2nc3ncccn3c2Nc2ccc(C)cc2C)ccc1O	Cruzain inh noDet inconclusive
Cc1ccc(NC(=O)Cn2cc(C(=O)c3ccco3)c3ccccc32)cc1C	none
CCCCOc1ccc(C(C)NC(=O)CN2C(=O)CSc3ccc(S(=O)(=O)N4CCOCC4)cc32)cc1 (stereo not given)	Cruzain inh noDet inconclusive
O=C(Nc1ccc([N+](=O)[O-])cc1Cl)c1cc(Cl)ccc1O	Cruzain inh Det 5.62µM!
Cn1c(=O)c2cc(S(=O)(=O)Nc3ccc4c(c3)OCO4)ccc2n(C)c1=O	none
CC(C)N=C(NC#N)SCc1ccc(F)cc1	none
Fc1ccccc1/C=N/NC(=S)Nc1ccc(Cl)cc1Cl	Cruzain inh noDet 10µM
CCC(Cn1nnc2ccccc2c1=O)NC(=O)Nc1ccccc1Cl (stereo not given)	none
CCCCOc1ccc(NC(=S)Nc2cc(C)nc(SCCCC)n2)cc1	Cruzain inh noDet 25µM
COc1ccc(C)cc1NC(=O)Cn1nc(N2CCN(c3ccccc3OC)CC2)ccc1=O	Cruzain inh noDet inconclusive
CCOC(=O)c1c(C)[nH]c(C(=O)COC(=O)CNC(=O)c2ccccc2Cl)c1C	Cruzain inh Det 11µM, Cruzain inh noDet 13µM
NNc1nnc(-c2ccccc2)c(-c2ccccc2)n1	none
N#CC(C(=O)Nc1ccccc1)=C1Nc2ccccc2N1	none
COc1cc(/C(C)=N\NC(N)=S)cc(OC)c1OC	Cruzain inh Det 5µM, Cruzain inh noDet 1.3µM
CC(C)COc1ccc(-c2nn(-c3ccccc3)cc2C(=O)Nc2nccs2)cc1	Cruzain inh noDet 10µM
COc1cc(/C=N/O)cc(Cl)c1OC	none
Cc1ccc(-c2nc3ccccc3o2)cc1NC(=O)Cc1ccc(Cl)cc1	none
COc1ccc(C(=S)N2CCCCCC2)cc1	Cruzain inh Det 14µM
CC(C)CCn1c(SCC(=O)N2CC(=O)Nc3ccccc32)nc2scc(-c3cccs3)c2c1=O	Cruzain inh noDet 13µM
COc1ccc(N2CSC3=C(C#N)C(c4cc(OC)ccc4OC)CC(=O)N3C2)c(OC)c1 (stereo not given)	none
CCCC[C@@H]1C[C@H]1[C@@H](NP(=O)(c1ccccc1)c1ccccc1)c1ccccc1OC	none
CCOC(=O)CSc1nnc([C@H](Cc2ccccc2)NC(=O)OC(C)(C)C)o1	none
CCOC(=O)/C=c1\s/c(=C\c2ccc(-c3ccccc3)cc2)c(=O)n1CC(=O)NCc1ccc2c(c1)OCO2	Cruzain inh noDet 2.5µM
O=C(NCc1ccc(Cl)cc1)c1ccc(Cn2cc(C(F)(F)F)ccc2=O)cc1	none
Cc1ccccc1NC(=O)Cn1c(=O)n(CCc2ccccc2)c(=O)c2sc3ccccc3c21	none
CCSc1nnc(NC(=O)CN(C)S(=O)(=O)c2ccc(F)cc2)s1	none
CCOc1cc(C(=O)N(Cc2nc(-c3ccc(C)cc3)no2)C(C)C)cc(OCC)c1OCC	Cruzain inh noDet inconclusive
O=C(COc1ccc(Cl)cc1)Nc1nnc(-c2ccc3c(c2)CCCC3)o1	Cruzain inh noDet 7.9µM
Cc1cccn2c(=O)c3cc(C(=O)NC(C)C)c(=N)n(Cc4ccncc4)c3nc12	Cruzain inh Det 32µM, Cruzain inh noDet inconclusive
O=C(O)CSc1nc2ccc(NC(=O)COc3ccc(Cl)cc3)cc2s1	none
CN(C)c1ccc(/C=N\NC(=S)SCN2C(=O)C3CCC(C)(C2=O)C3(C)C)cc1 (stereo not given)	Cruzain inh noDet 32µM
CCOC(=O)C1CCN(Cc2cn3c(-c4ccc(OC)cc4)nnc3s2)CC1	none
COc1ccc(NC(=O)CSc2ncc3c(n2)-c2cc(Cl)ccc2N(Cc2ccccc2F)S3(=O)=O)cc1	none
CC1=CC(C)(C)Nc2ccccc21	Cruzain inh noDet 16µM!
O=C(Nc1ccc2oc(-c3ccccc3)nc2c1)c1ccc2ccccc2c1	none
Oc1cccc(Nc2cc(-c3ccccc3)ncn2)c1	none
COc1cc2c(cc1OC)[C@H](C)N(CC1C(=O)O[C@@H]3C[C@@]4(C)CCC[C@H](C)[C@@]45OC5[C@H]13)CC2 (stereo not given in full)	none
Cc1ccc(NC(=O)Cn2c(=O)n(-c3ccc(CC(=O)NCC4CCCO4)cc3)c(=O)c3ccccc32)cc1 (stereo not given)	none
COc1cc(C(=O)O/N=C2\C=CC(=O)C(C)=C2)cc(OC)c1OC	Cruzain inh Det inconclusive
COc1ccc(C(=O)c2sc3nc(-c4ccccc4)ccc3c2N)cc1OC	none
COc1ccc(C(=O)N/N=C/c2ccc(OC)c(CN3CCN(c4ccc(F)cc4)CC3)c2)cc1	none
O=C(NC(=S)Nc1ccccc1N1CCOCC1)c1ccc(-c2cc(Cl)ccc2Cl)o1	Cruzain inh noDet 10µM
CCOc1ccc(NC(=O)C2CCN(S(=O)(=O)c3ccc4c(c3)oc(=O)n4C)CC2)cc1	Cruzain inh noDet inconclusive
CCNc1ncc2nc(-c3ccc(Cl)cc3)c(=O)n(CCC#N)c2n1	none
CCCCC(CC)Cn1c(O)c(/C=C2\C=NN=C2c2ccccc2)sc1=S (stereo not given)	Cruzain inh noDet 7.9µM
O=S(=O)(NCc1ccccc1Cl)c1ccc(N2CCCCS2(=O)=O)cc1	none
